According to PubChem BioAssay AID1490 (National Center for Advancing Translational Sciences (NCATS), 2009):
Hit rate of the full screen: of about 310,000 compounds, about 11,000 (3.5%) were called active. About 4% were inconclusive and are not listed. The call rests on the fitted dose curve; in most records, active means well fitted inhibition curve with a large enough effect; inconclusive means small, poorly fitted or top-dose-only effect, or another doubt; inactive means no such curve, though single readings can be large or run the other way. What follows is part of a selection rich in actives, with near analogues and random picks from the rest.

Molecular target: 4'-phosphopantetheinyl transferase ffp (Bacillus subtilis) (UniProt Q9F4F7)
Assay: qHTS Assay for Inhibitors of Bacillus subtilis Sfp phosphopantetheinyl transferase (PPTase);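 further: the enzyme is Sfp with the accession as filed and its product quenches rhodamine fluorescence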;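 on largest response in the series, negative = inhibition: 0% = enzyme reaction without inhibitor and -100% = no enzyme wells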
Settings: Biochemical Sfp PPTase activity
In short: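 Fluorescence-quenching assay with 15 nM Sfp, 5 uM rhodamine-CoA and 12.5 uM BHQ-2-labelled ybbR peptide in pH 7.6 Hepes/MgCl2 buffer. Enzyme was pre-incubated with compound for 15 min at room temperature. Rate was taken from the 30-min fluorescence change (525/598 nm).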
Potency means the concentration at half of the fitted maximal effect.

Row | Structure (SMILES) | largest response in the series, negative = inhibition | Potency
1 | CN1C(=O)CN2CCc3ccccc3C2c2cc(Cl)ccc21 (stereo not drawn) | 11% (inactive) | 
2 | CCOc1cc2[nH]c(=S)n(CCCN3CCCC3=O)c(=O)c2cc1OCC |  | 56.2 µM (active)
3 | COc1ccccc1NC(=O)c1ccc2nc(N3C(=O)CCC3=O)sc2c1 | 10.7% (inactive) | 
4 | CCC(CC)c1nnc(NC(=O)c2nn(C)c(=O)c3ccccc23)s1 | 10.8% (inactive) | 
5 | CCOC(=O)N1CCN(S(=O)(=O)c2ccc(-n3cnnn3)cc2)CC1 | 6.31% (inactive) | 
6 | Cc1ccc(N2CCN(C(=O)c3cccs3)CC2)c(C)c1 | -4.64% (inactive) | 
7 | Cc1cc(C)cc(NC(=S)NCCCN2CCOCC2)c1 | 3.01% (inactive) | 
8 | CC(C)c1cc(C(=O)N/N=C/C(Br)=C/c2ccccc2)n[nH]1 | 3.6% (inactive) | 
9 | COc1ccc(CNC(=O)C2CCN(C(=O)c3ccccc3)CC2)cc1 | 8.47% (inactive) | 
10 | O=C1OC(/C=C/c2ccccc2)=NC/1=C/c1ccco1 | 12.2% (inactive) | 
11 | Cc1ccccc1C(=O)N1CCN(c2ccc(NC(=O)c3cccs3)cc2)CC1 | 13.1% (inactive) | 
12 | C/C=C\C=C\C(=O)N1CC2(CC(c3cccc(NC(=O)/C(C)=C\C)c3)=NO2)C[C@H]1C(N)=O (stereo partly drawn) |  | 15.8 µM (active)
13 | Cc1ccc(N/C=C/C(=O)c2ccccc2)cc1C | -6.7% (inactive) | 
14 | CC(=O)NC(Cc1c[nH]c2ccccc12)C(=O)O (stereo not drawn) | 23% (inactive) | 
15 | COC(=O)C1=C(C)N(C)C(=O)NC1c1ccc([N+](=O)[O-])o1 (stereo not drawn) | 23.4% (inactive) | 
16 | Nc1ccc(Nc2ccccc2)cc1 |  | 56.2 µM (active)
17 | COc1ccc(C2(C#N)CCC(C(=O)O)CC2)cc1OC1CCCC1 (stereo not drawn) | 3.3% (inactive) | 
18 | C/C(=N/NC(=O)c1ccn(C)n1)c1ccncc1 | 5.8% (inactive) | 
19 | CCCCN1C(=O)/C(=C2/Sc3ccc(Cl)cc3N2CC)SC1=S | 3.35% (inactive) | 
20 | COc1cc(Cl)c(C)cc1NC(=O)CN1CCCCCC1 | 1.55% (inactive) | 

Row | Structure (SMILES) | largest response in the series, negative = inhibition | Potency
21 | COc1ccc(CCNC(=O)CCc2cn(C)c3ccccc23)c(OC)c1 | 10.4% (inactive) | 
22 | O=C1OC2(CCCCC2)CC2=C1C1O[C@](c3ccsc3)(Cc3ccccc31)O2 | -2.9% (inactive) | 
23 | O=C(NCCc1cccc(F)c1)C1CCCN(c2nc3ccccc3s2)C1 (stereo not drawn) | -6.45% (inactive) | 
24 | Cc1ccc(Nc2nc(-c3sc(NC(=O)c4ccccc4)nc3C)cs2)cc1 | 0.727% (inactive) | 
25 | CN(CCC(=O)Nc1cc(S(=O)(=O)N(C)C)ccc1Cl)CC(=O)Nc1ccc(F)cc1 | 13.5% (inactive) | 
26 | C=CCSc1nc2c(c(=O)[nH]c(=O)n2C)n1Cc1ccccc1 | 9.86% (inactive) | 
27 | CC1(C)CC(=O)C=C(Nc2ccccc2)C1 | 25.1% (inactive) | 
28 | O=C(Oc1ccccc1C(=S)N1CCCCC1)c1cc([N+](=O)[O-])cc([N+](=O)[O-])c1 |  | 31.6 µM (active)
29 | O=C1C=CC(=O)N1c1ccc(N2CCCCC2)cc1 |  | 7.08 µM (active)
30 | C=CCn1c(CCNC(=O)c2cccs2)n[nH]c1=S |  | 7.94 µM (active)
31 | C=C1CCN(C(CC(C)C)C(=O)NCc2cc(OC)c(OC)c(OC)c2)S(=O)(=O)c2ccccc21 (stereo not drawn) | -15.6% (inactive) | 
32 | CC(C)=C1SC(N2CCN(c3cccc(C)c3)CC2)=NC1=O | -3.03% (inactive) | 
33 | O=C(O)c1ccccc1C(=O)Nc1nc(-c2ccccc2)cs1 | 6.83% (inactive) | 
34 | O=C(CN1C(=O)COc2ccccc21)NCCN1CCc2ccccc2C1 | 7.58% (inactive) | 
35 | COc1ccc2c(c1)c1nc3n(c(=O)c1n2CC(=O)Nc1ccccc1)CCS3 | 1.1% (inactive) | 
36 | O=C(O)COc1nsnc1N1CCOCC1 | 18.9% (inactive) | 
37 | O=C(CSc1ncccn1)NCCc1ccccc1 | 18.5% (inactive) | 
38 | O=c1/c(=C/c2ccc(CNS(=O)(=O)c3ccccc3)o2)sc2n1CCN=2 |  | 50.1 µM (active)
39 | Cn1c(SCC(=O)Nc2ccc(Br)cc2F)nnc1-c1ccco1 | 1.27% (inactive) | 
40 | COc1cc2c(cc1OC)CN(C(=O)c1cc(S(=O)(=O)N3CCCCC3)ccc1Cl)CC2 | 8.46% (inactive) | 

Row | Structure (SMILES) | largest response in the series, negative = inhibition | Potency
41 | Oc1oc(-c2ccccc2Br)nc1/C=N/c1ccccn1 | -0.12% (inactive) | 
42 | CC(C)(C)OC(=O)CNC(=O)c1[nH]cnc1C(=O)N[C@@H](Cc1ccccc1)C(=O)OCc1ccccc1 | 19.7% (inactive) | 
43 | COc1ccc(N2CCN(C(=O)CSc3nc4cc(OC)c(OC)cc4cc3C#N)CC2)cc1 |  | 63.1 µM (active)
44 | Cc1cc(NC(=O)CCN2CCN(Cc3ccccc3)CC2)ccc1Br | -5.6% (inactive) | 
45 | CC(=O)c1c(C)[nH]c(C(=O)Nc2cc(S(=O)(=O)N(C)C)ccc2C)c1C |  | 79.4 µM (active)
46 | CCOc1cc(/C=N/O)ccc1OCc1ccccc1F | 2.28% (inactive) | 
47 | O=C(NC1CCCC1)C(c1ccco1)N(C(=O)c1ccco1)c1ccc(F)cc1 (stereo not drawn) | 20.8% (inactive) | 
48 | COc1ccc(OCc2n[nH]c(=S)n2N)cc1 | -87.4% (inactive) | 
49 | CCCc1cc(=O)oc2c(C)c(OCC(=O)Nc3ccccn3)ccc12 | -8.94% (inactive) | 
50 | CCC(C)c1ccc(NC(=S)N2CCCC2)cc1 (stereo not drawn) | 7.33% (inactive) | 
51 | O=S(=O)(c1ccc(Br)cc1)c1nc(-c2ccccc2)oc1N1CCOCC1 | -5.06% (inactive) | 
52 | COc1ccc(N2C(=O)C3C(C2=O)C(C(=O)c2ccccc2)N2CCCC32)cc1 (stereo not drawn) |  | 50.1 µM (active)
53 | O=C(NC(=S)Nc1ccc2oc(=O)ccc2c1)c1ccc(-c2cccc(Cl)c2Cl)o1 |  | 79.4 µM (active)
54 | CCOc1ccccc1NC(=S)NC(=O)CCc1ccccc1 | -1.83% (inactive) | 
55 | O=C(c1ccncc1)N1CCC2(CCN(Cc3cc(C(F)(F)F)cc(C(F)(F)F)c3)CC2)CC1 | 8.21% (inactive) | 
56 | C/C(=N\NC(=O)c1cc(-c2ccc(O)cc2)nc2ccccc12)c1cccnc1 | 0.726% (inactive) | 
57 | Cc1cccc(NC(=O)c2sc3nc(N4CCOCC4)c4c(c3c2N)CCCC4)c1 |  | 17.8 µM (active)
58 | O=c1c([N+](=O)[O-])cc(C(F)(F)F)cn1Cc1cccc(Cl)c1 | 3.19% (inactive) | 
